± gives the standard deviation of the averaged measurements.
Tests used:
Experiment in all cases: relative enzymatic activity vs untreated control (fraction); higher = less inhibition
Conditions in all cases: 100 µM; incubation time: 2 h at 37 C
DNA gyrase = system: DNA gyrase
Method: (§1)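 In vitro enzymatic inhibition assays (ProFoldin kits) for 12 purified essential E. coli enzymes or complexes, each treated with 218 active antibacterial compounds at 100 µM for 2 h at 37°C. Read-outs were fluorescence or absorbance (phosphate detection, dye binding), converted to activity via standard curves and expressed relative to untreated DMSO controls.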

DNA helicase = DNA helicase (UniProt P0ACB1)
DNA helicase, sequence (P0ACB1 whole entry): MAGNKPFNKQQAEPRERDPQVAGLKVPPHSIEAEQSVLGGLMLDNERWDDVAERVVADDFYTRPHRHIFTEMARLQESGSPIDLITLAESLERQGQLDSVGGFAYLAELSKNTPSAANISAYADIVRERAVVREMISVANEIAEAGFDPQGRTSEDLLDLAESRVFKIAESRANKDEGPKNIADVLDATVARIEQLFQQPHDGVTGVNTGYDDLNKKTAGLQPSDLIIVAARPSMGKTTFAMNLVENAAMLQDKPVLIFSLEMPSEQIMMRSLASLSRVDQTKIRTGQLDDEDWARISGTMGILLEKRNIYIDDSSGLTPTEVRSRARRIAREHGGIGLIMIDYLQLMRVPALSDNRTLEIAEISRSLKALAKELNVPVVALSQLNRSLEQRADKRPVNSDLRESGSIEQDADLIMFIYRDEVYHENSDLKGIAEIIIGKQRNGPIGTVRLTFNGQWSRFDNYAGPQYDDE
Method: as §1

DNA ligase = DNA ligase (UniProt B1XA82)
DNA ligase, sequence (B1XA82 whole entry): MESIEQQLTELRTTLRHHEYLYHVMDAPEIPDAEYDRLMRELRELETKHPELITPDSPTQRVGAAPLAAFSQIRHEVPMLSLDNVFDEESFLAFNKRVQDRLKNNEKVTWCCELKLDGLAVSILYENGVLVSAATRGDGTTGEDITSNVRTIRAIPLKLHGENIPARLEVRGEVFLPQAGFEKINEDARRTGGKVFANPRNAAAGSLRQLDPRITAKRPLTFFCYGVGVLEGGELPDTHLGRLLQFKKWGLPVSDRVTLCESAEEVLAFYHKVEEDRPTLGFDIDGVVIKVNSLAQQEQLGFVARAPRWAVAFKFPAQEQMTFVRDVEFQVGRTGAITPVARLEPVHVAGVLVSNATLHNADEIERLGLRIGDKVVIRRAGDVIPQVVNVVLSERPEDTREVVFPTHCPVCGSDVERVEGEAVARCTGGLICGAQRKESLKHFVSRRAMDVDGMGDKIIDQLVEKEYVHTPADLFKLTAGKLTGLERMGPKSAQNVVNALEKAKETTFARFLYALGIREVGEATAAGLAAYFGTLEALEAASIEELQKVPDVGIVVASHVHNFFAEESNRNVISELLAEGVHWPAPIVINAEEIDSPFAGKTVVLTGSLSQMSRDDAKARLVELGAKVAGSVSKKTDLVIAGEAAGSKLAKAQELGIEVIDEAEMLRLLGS
Method: as §1

DNA polymerase = DNA polymerase (UniProt P10443)
DNA polymerase, sequence (P10443 whole entry): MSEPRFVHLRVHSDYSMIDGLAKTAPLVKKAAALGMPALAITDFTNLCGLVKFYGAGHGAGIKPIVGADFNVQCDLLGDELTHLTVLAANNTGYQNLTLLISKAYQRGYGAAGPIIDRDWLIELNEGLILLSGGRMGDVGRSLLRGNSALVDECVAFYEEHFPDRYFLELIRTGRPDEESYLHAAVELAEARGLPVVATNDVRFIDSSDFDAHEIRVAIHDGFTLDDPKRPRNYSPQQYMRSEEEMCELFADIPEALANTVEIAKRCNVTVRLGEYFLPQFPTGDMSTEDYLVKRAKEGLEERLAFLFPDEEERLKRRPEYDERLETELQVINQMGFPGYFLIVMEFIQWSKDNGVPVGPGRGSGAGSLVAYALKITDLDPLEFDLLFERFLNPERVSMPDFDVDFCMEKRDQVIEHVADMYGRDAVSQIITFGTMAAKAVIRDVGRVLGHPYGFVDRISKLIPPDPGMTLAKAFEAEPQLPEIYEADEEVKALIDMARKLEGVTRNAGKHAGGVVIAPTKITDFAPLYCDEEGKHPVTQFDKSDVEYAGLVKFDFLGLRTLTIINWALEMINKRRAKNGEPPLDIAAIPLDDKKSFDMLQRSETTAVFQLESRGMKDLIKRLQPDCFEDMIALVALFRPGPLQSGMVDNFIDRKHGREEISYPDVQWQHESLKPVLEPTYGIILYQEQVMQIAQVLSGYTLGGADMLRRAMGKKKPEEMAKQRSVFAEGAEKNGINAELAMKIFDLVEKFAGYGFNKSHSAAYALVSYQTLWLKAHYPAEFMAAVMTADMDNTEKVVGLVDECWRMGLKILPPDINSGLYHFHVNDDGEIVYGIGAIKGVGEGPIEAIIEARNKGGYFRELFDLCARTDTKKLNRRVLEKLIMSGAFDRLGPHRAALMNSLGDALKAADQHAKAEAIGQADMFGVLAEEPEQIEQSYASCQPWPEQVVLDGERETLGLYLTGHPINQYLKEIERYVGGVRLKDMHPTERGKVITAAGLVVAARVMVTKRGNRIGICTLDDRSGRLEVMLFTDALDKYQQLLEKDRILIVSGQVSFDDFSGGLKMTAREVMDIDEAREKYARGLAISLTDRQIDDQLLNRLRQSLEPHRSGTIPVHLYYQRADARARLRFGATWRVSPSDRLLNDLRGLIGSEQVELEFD
Method: as §1

DNA primase = DNA primase (UniProt P0ABS7)
DNA primase, sequence (P0ABS7 whole entry): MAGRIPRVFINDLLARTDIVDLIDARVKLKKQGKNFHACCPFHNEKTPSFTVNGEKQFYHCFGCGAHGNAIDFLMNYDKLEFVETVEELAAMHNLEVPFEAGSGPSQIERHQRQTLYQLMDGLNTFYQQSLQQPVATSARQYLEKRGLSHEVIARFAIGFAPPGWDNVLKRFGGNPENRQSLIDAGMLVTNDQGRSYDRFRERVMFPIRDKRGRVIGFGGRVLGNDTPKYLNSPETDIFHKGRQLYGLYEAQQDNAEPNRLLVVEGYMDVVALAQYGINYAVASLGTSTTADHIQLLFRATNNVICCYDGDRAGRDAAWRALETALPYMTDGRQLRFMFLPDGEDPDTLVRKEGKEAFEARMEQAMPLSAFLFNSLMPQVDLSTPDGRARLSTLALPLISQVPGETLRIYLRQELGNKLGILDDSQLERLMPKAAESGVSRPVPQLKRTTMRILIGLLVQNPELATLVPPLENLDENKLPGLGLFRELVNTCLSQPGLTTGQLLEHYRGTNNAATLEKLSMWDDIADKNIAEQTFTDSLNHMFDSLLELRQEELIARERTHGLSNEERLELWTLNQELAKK
Method: as §1

GlmU = GlmU (UniProt A7ZTU1)
GlmU, sequence (A7ZTU1 whole entry, looked up): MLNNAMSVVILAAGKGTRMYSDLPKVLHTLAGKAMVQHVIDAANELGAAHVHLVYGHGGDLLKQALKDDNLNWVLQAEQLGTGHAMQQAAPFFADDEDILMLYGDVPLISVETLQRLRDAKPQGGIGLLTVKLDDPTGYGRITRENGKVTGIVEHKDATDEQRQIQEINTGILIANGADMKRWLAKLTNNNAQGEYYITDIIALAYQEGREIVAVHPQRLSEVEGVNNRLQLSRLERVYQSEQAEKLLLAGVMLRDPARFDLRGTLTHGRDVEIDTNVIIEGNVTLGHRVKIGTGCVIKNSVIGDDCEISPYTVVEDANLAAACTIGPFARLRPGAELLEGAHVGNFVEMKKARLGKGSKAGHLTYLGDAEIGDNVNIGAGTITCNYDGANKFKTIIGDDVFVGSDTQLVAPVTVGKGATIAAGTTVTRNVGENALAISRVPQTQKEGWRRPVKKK
Method: as §1

Guanlyate kinase = Guanlyate kinase (UniProt Q0TBG1)
Guanlyate kinase, sequence (Q0TBG1 whole entry): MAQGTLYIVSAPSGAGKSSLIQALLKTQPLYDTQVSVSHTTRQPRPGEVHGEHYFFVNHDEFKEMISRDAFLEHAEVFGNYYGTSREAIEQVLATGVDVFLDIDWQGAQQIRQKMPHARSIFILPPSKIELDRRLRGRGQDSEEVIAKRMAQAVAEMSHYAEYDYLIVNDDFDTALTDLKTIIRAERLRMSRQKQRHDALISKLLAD
Method: as §1

MurA = MurA (UniProt Q3YX52)
MurA, sequence (Q3YX52 whole entry): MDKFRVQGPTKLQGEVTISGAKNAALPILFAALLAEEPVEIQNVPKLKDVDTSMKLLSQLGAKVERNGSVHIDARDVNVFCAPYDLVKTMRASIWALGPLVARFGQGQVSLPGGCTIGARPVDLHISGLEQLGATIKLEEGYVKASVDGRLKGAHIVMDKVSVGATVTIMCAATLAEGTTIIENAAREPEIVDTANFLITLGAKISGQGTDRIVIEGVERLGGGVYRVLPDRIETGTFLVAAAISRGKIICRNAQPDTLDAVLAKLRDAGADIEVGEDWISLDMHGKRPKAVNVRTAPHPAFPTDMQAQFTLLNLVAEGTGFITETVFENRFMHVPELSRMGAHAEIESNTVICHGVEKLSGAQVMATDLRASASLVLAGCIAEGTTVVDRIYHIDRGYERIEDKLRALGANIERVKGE
Method: as §1

MurD = target: T1, MurD (UniProt P14900)
T1 sequence (whole entry): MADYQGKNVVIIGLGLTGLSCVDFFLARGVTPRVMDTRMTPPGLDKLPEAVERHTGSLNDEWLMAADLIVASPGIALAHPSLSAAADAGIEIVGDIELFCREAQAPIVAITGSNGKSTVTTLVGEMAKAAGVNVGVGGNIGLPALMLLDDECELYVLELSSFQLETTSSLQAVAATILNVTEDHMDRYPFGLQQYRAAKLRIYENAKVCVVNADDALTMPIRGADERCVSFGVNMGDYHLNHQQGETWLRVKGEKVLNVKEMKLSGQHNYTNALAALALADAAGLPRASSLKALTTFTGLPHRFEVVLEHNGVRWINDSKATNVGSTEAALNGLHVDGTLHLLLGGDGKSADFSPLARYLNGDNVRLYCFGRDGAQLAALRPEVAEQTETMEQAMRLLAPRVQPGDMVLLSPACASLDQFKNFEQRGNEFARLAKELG
Method: as §1

MurF = target: T2, MurF (UniProt P11880)
T2 sequence (whole entry): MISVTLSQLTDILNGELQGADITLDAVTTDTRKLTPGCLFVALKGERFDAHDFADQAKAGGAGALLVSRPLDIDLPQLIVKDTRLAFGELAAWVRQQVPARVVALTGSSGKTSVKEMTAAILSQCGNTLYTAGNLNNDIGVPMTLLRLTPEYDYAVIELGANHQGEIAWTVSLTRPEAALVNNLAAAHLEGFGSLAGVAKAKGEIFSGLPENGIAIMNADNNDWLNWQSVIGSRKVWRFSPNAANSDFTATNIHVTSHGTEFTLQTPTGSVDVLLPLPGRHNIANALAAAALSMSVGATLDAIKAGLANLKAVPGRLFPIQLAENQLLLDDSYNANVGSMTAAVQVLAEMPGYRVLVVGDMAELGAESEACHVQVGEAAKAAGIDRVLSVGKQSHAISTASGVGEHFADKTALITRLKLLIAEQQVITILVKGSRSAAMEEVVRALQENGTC
Method: as §1

RNA polymerase = system: RNA polymerase
Method: as §1

SMILES: C=C1c2cccc(O)c2C(=O)C2=C(O)C3(O)C(=O)C(C(N)=O)=C(O)C(N(C)C)C3C(O)C12.Cl (stereo not drawn)
- relative enzymatic activity (DNA gyrase): 0.0714 ± 0.1
- relative enzymatic activity (DNA helicase): 0.143 ± 0.031
- relative enzymatic activity (DNA ligase): 0.963 ± 0.19
- relative enzymatic activity (DNA polymerase): 0.187 ± 0.022
- relative enzymatic activity (DNA primase): 0.399 ± 0.077
- relative enzymatic activity (GlmU): 1 ± 0.011
- relative enzymatic activity (Guanlyate kinase): 0.376 ± 0.018
- relative enzymatic activity (MurA): 0.0701 ± 0.026
- relative enzymatic activity (MurD): 0.62 ± 0.43
- relative enzymatic activity (MurF): 0.937 ± 0.28
- relative enzymatic activity (RNA polymerase): 0.052 ± 0.025

SMILES: CC[C@@H]1OC(=O)[C@H](C)[C@@H](O[C@H]2C[C@@](C)(OC)[C@@H](O)[C@H](C)O2)[C@H](C)[C@@H](O[C@@H]2O[C@H](C)C[C@H](N(C)C)[C@H]2O)[C@](C)(O)C[C@@H](C)/C(=N\OCOCCOC)[C@H](C)[C@@H](O)[C@]1(C)O
- relative enzymatic activity (DNA gyrase): 0.682 ± 0.5
- relative enzymatic activity (DNA helicase): 0.568 ± 0.081
- relative enzymatic activity (DNA ligase): 0.8031 ± 0.0034
- relative enzymatic activity (DNA polymerase): 0.48 ± 0.67
- relative enzymatic activity (DNA primase): 0.8559 ± 0.0026
- relative enzymatic activity (GlmU): 0.895 ± 0.076
- relative enzymatic activity (Guanlyate kinase): 0.922 ± 0.026
- relative enzymatic activity (MurA): 0.852 ± 0.19
- relative enzymatic activity (MurD): 0.583 ± 0.4
- relative enzymatic activity (MurF): 1.12 ± 0.015
- relative enzymatic activity (RNA polymerase): 0.884 ± 0.17

SMILES: NCC1OC(OC2C(N)CC(N)C(OC3OC(CO)C(O)C(N)C3O)C2O)C(N)C(O)C1O.O=S(=O)(O)O (stereo not drawn)
- relative enzymatic activity (DNA gyrase): 0.685 ± 0.063
- relative enzymatic activity (DNA helicase): 0.381 ± 0.53
- relative enzymatic activity (DNA ligase): 0.834 ± 0.15
- relative enzymatic activity (DNA polymerase): 0.924 ± 0.43
- relative enzymatic activity (DNA primase): 0.539 ± 0.052
- relative enzymatic activity (GlmU): 0.956 ± 0.069
- relative enzymatic activity (Guanlyate kinase): 0.589 ± 0.046
- relative enzymatic activity (MurA): 0.257 ± 0.04
- relative enzymatic activity (MurD): 0.647 ± 0.44
- relative enzymatic activity (MurF): 0.958 ± 0.17
- relative enzymatic activity (RNA polymerase): 0.537 ± 0.016

SMILES: CO/N=C(\C(=O)N[C@@H]1C(=O)N2C(C(=O)O)=C(CSC(=O)c3ccco3)CS[C@H]12)c1csc(N)n1
- relative enzymatic activity (DNA gyrase): 0.0013 ± 0.0018
- relative enzymatic activity (DNA helicase): 0.049 ± 0.0096
- relative enzymatic activity (DNA ligase): 0.817 ± 0.063
- relative enzymatic activity (DNA polymerase): 0.312 ± 0.026
- relative enzymatic activity (DNA primase): 0.533 ± 0.092
- relative enzymatic activity (GlmU): 0.492 ± 0.17
- relative enzymatic activity (Guanlyate kinase): 0.778 ± 0.12
- relative enzymatic activity (MurA): 0.0403 ± 0.017
- relative enzymatic activity (MurD): 0.125 ± 0.094
- relative enzymatic activity (MurF): 0.82 ± 0.26
- relative enzymatic activity (RNA polymerase): 0.602 ± 0.68

SMILES: CCn1cc(C(=O)O)c(=O)c2cnc(N3CCNCC3)nc21
- relative enzymatic activity (DNA gyrase): 0.262 ± 0.12
- relative enzymatic activity (DNA helicase): 0.533 ± 0.057
- relative enzymatic activity (DNA ligase): 0.92 ± 0.084
- relative enzymatic activity (DNA polymerase): 1.16 ± 0.2
- relative enzymatic activity (DNA primase): 0.876 ± 0.015
- relative enzymatic activity (GlmU): 0.94 ± 0.024
- relative enzymatic activity (Guanlyate kinase): 0.891 ± 0.16
- relative enzymatic activity (MurA): 0.865 ± 0.047
- relative enzymatic activity (MurD): 0.583 ± 0.38
- relative enzymatic activity (MurF): 1.136 ± 0.011
- relative enzymatic activity (RNA polymerase): 0.83 ± 0.027

SMILES: CCn1nc(C(=O)O)c(=O)c2cc3c(cc21)OCO3
- relative enzymatic activity (DNA gyrase): 0.136 ± 0.013
- relative enzymatic activity (DNA helicase): 0.479 ± 0.042
- relative enzymatic activity (DNA ligase): 1.093 ± 0.01
- relative enzymatic activity (DNA polymerase): 1.29 ± 0.3
- relative enzymatic activity (DNA primase): 0.744 ± 0.21
- relative enzymatic activity (GlmU): 0.99 ± 0.077
- relative enzymatic activity (Guanlyate kinase): 1.013 ± 0.0046
- relative enzymatic activity (MurA): 0.762 ± 0.17
- relative enzymatic activity (MurD): 0.61 ± 0.41
- relative enzymatic activity (MurF): 0.86 ± 0.028
- relative enzymatic activity (RNA polymerase): 0.929 ± 0.051

SMILES: NCCONC(=O)[C@@H]1CC[C@@H]2CN1C(=O)N2OS(=O)(=O)O
- relative enzymatic activity (DNA gyrase): 0.796 ± 0.34
- relative enzymatic activity (DNA helicase): 0.527 ± 0.074
- relative enzymatic activity (DNA ligase): 1.08 ± 0.078
- relative enzymatic activity (DNA polymerase): 1.13 ± 0.22
- relative enzymatic activity (DNA primase): 0.762 ± 0.033
- relative enzymatic activity (GlmU): 1.02 ± 0.082
- relative enzymatic activity (Guanlyate kinase): 1.01 ± 0.12
- relative enzymatic activity (MurA): 0.709 ± 0.27
- relative enzymatic activity (MurD): 0.562 ± 0.36
- relative enzymatic activity (MurF): 0.971 ± 0.24
- relative enzymatic activity (RNA polymerase): 0.902 ± 0.075

SMILES: C[C@H]1COc2c(C3(N)CC3)c(F)cc3c(=O)c(C(=O)O)cn1c23
- relative enzymatic activity (DNA gyrase): 0.0356 ± 0.05
- relative enzymatic activity (DNA helicase): 0.447 ± 0.079
- relative enzymatic activity (DNA ligase): 0.801 ± 0.074
- relative enzymatic activity (DNA polymerase): 0.5 ± 0.7
- relative enzymatic activity (DNA primase): 0.8435 ± 0.0058
- relative enzymatic activity (GlmU): 0.995 ± 0.012
- relative enzymatic activity (Guanlyate kinase): 0.991 ± 0.021
- relative enzymatic activity (MurA): 0.619 ± 0.16
- relative enzymatic activity (MurD): 0.578 ± 0.38
- relative enzymatic activity (MurF): 0.946 ± 0.25
- relative enzymatic activity (RNA polymerase): 0.861 ± 0.087

Reference: the supplement of paper PMC9446081
